Reference: PubChem BioAssay (NCI)
Compounds without any hit were thinned out: in the full panel of roughly 83,000, 20% have a hit.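 The endpoint reported here, percent growth, reads 100 for growth as untreated, 0 for no net growth and -100 for all cells dead.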 A number with no mark means an inactive call. The source made the active and inactive calls. How the source made its calls: active means growth percent below 10; inactive means the rest.

Key:
Assay in all cases: NCI-60 one-dose screen, 48 h (100 = growth as untreated, 0 = no growth, -100 = all killed)
Conditions in all cases: 10 µM unless noted
NCI-H23 lung = system: NCI-H23 lung
NCI-H226 lung = system: NCI-H226 lung
NCI-H322M lung = system: NCI-H322M lung
HOP-62 NSCLC = system: HOP-62 NSCLC
NCI-H460 lung = system: NCI-H460 lung
HOP-92 NSCLC = system: HOP-92 NSCLC
NCI-H522 lung = system: NCI-H522 lung
A549/ATCC NSCLC = system: A549/ATCC NSCLC
786-0 renal = system: 786-0 renal
COLO 205 colon = system: COLO 205 colon
DU-145 prostate = system: DU-145 prostate
K-562 leukemia = system: K-562 leukemia
MALME-3M melanoma = system: MALME-3M melanoma
MDA-MB-231 breast = system: MDA-MB-231 breast
RXF 393 renal = system: RXF 393 renal
SF-268 CNS = system: SF-268 CNS
SF-295 CNS = system: SF-295 CNS
SF-539 CNS = system: SF-539 CNS
UACC-257 melanoma = system: UACC-257 melanoma
M14 melanoma = system: M14 melanoma

Structure (SMILES)	growth (NCI-H23 lung)	growth (NCI-H226 lung)	growth (NCI-H322M lung)	growth (HOP-62 NSCLC)	growth (NCI-H460 lung)	growth (HOP-92 NSCLC)	growth (NCI-H522 lung)	growth (A549/ATCC NSCLC)	growth (786-0 renal)	growth (COLO 205 colon)	growth (DU-145 prostate)	growth (K-562 leukemia)	growth (MALME-3M melanoma)	growth (MDA-MB-231 breast)	growth (RXF 393 renal)	growth (SF-268 CNS)	growth (SF-295 CNS)	growth (SF-539 CNS)	growth (UACC-257 melanoma)	growth (M14 melanoma)
O=C(N=c1n(-c2ccccc2)nc2n1CCN2C1=NCCN1)c1ccc(Cl)cc1	86.9%	93.3%	91.2%	91.6%	77.3%	61%	95.9%	83.4%	104%	62.2%	95.7%	71.9%	91.3%	69.5%	61.9%	83.8%	97.1%	77.8%	102%	107%
COc1ccc(OC)c(NC=O)c1	101%	103%	111%	98.1%	105%	101%	103%	105%	104%	108%	105%	99.8%	107%	106%	103%	99.6%	106%	103%	102%	103%
CC(C)CSc1ncnc2nc[nH]c12	94.7%	85.2%	103%	95.9%	96.9%	68.8%	88%	103%	93.8%	101%	100%	102%	104%	98.3%	92.3%	91.5%	103%	88.4%	98.4%	98.4%
CCc1ccc(C2=C/C(=C/c3ccccc3)C(=O)N2CCc2ccc(S(N)(=O)=O)cc2)cc1	101%	99.2%	94.5%	96.9%	100%	99.2%	100%	108%	98.6%	120%	115%	97.6%	94.3%	100%	99.3%	94%	101%	96.3%	106%	99.4%
COC(=O)c1c(C)[nH]c(/C=C2\N=C(c3ccc[nH]3)C=C2OC)c1C	10%	-16% (active)	-2.96% (active)	-17.5% (active)	4.82% (active)	-41.8% (active)	-60.1% (active)	-24.4% (active)	-27.7% (active)	-54.2% (active)	9.5% (active)	4.3% (active)	-69.3% (active)	-40.2% (active)	-33.9% (active)	18.3%	-56.7% (active)	-59.7% (active)	-49% (active)	-24% (active)
COc1ccc(-c2cc(-c3ccccc3)nc(NCCNc3ccnc4cc(Cl)ccc34)n2)cc1	-77.2% (active)	-37.9% (active)	-81% (active)	-83.8% (active)	-60% (active)	-77.4% (active)	-61.9% (active)	-75.5% (active)	-81.7% (active)	-80.8% (active)	-73.8% (active)	-47.1% (active)	-77.1% (active)	-89.8% (active)	-87% (active)	-40.1% (active)	-75.4% (active)	-81.7% (active)	-78.8% (active)	-78.7% (active)
CC1Cc2ccc(OCCN(C)C)cc2C1=O (stereo not given)	103%	99%	97.8%	96.4%	105%	82.1%	106%	88.9%	101%	105%	107%	100%	108%	112%	110%	103%	99.6%	99.5%	80%	99.4%
COc1cc(NN=C(c2ccc(O)cc2)c2ccc(O)cc2)c([N+](=O)[O-])cc1[N+](=O)[O-]	5.6% (active)	110%	94.3%	-1.66% (active)	1.73% (active)	70.2%	-49.9% (active)	-5.34% (active)	-29.5% (active)	12.7%	90.5%	109%	120%	91.9%	-34.4% (active)	72.3%	112%	5.64% (active)	-14.4% (active)	-15.9% (active)
CC(C)CCSC1=CC(=O)c2ccccc2C1=O	78%	69.6%	79.6%	78.4%	103%	-74.5% (active)	-68.9% (active)	79.7%	90.6%	132%	77%	19.3%	-23.5% (active)	0.131% (active)	43.8%	74.6%	103%	94.4%	58.6%	68.3%
C=C(C)[C@@H]1CC[C@]2(C(=O)OC)CC[C@]3(C)[C@H](CC[C@@H]4[C@@](C)(CCc5nn[nH]n5)[C@H](C(=C)C)CC[C@]43C)[C@@H]12	-13.8% [100 µM] (active)	-19.9% [100 µM] (active)	9.71% [100 µM] (active)	-72.7% [100 µM] (active)	-59.3% [100 µM] (active)	-39.8% [100 µM] (active)	-25.3% [100 µM] (active)	2.03% [100 µM] (active)	-8.74% [100 µM] (active)	-62.9% [100 µM] (active)	0.51% [100 µM] (active)	14.5% [100 µM]	-52% [100 µM] (active)	-76.9% [100 µM] (active)	-78.3% [100 µM] (active)	-23.1% [100 µM] (active)	-35.2% [100 µM] (active)	-65% [100 µM] (active)	-5.16% [100 µM] (active)	-9.37% [100 µM] (active)
CCOC(=O)C(c1ccccc1)N1C(=O)c2ccccc2C1=O (stereo not given)	87.2%	106%	96.2%	95.8%	100%	82%	96.8%	97.6%	102%	98.5%	107%	114%	94.9%	103%	105%	99.7%	100%	97.9%	91.9%	96.7%
CCOC(=O)COc1ccc2c(c1)O/C(=C\c1ccc(O)cc1)C2=O	104%	97.7%	99.7%	104%	104%	115%	97%	108%	112%	115%	106%	106%	102%	117%	114%	94.2%	101%	102%	105%	103%
Nc1nc(N)c2c(n1)NC(c1ccc(F)cc1)C1CCc3ccccc3C1=N2 (stereo not given)	51.1%	53.1%	67.3%	74.1%	26.2%	74.1%	101%	58.6%	60.9%	48.4%	62.1%	21.4%	17.2%	80.8%	83.1%	76.1%	34.2%	56.8%	45.6%	62.8%
O=S(=O)(NCCNc1nccc(-c2c(-c3cccc(F)c3)nc3occn23)n1)c1ccc(C(F)(F)F)cc1	98.5%	84.2%	89.3%	85.1%	98.9%	77.5%	74.4%	70%	78.7%	96%	87.9%	69.8%	86.2%	86.9%	67.9%	70.4%	110%	109%	104%	95.4%
CC(C)c1ccc(C(=O)Nc2nc3ccc(O)cc3s2)cc1	51.4%	66.6%	62.2%	93.1%	3.97% (active)	50%	39.6%	33.5%	0.538% (active)	33%	42.1%	-1.97% (active)	26.3%	73%	67.3%	51.5%	-36.4% (active)	-21.9% (active)	25.9%	3.05% (active)
